High-throughput results deposited in PubChem by University of Kansas High Throughput Screening Laboratory.
mHTT-CaM PPI inh – inhibitors of human mutant huntingtin-calmodulin interaction. P42858. AlphaScreen His-mHTT/GST-CaM binding, luminescence. inhibition, % at 15 µM. 190,000 tested, 3.6% active;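 further: 0% = both proteins with DMSO and 100% = one protein alone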
Target sequence (P42858 whole entry, looked up, stated change not applied): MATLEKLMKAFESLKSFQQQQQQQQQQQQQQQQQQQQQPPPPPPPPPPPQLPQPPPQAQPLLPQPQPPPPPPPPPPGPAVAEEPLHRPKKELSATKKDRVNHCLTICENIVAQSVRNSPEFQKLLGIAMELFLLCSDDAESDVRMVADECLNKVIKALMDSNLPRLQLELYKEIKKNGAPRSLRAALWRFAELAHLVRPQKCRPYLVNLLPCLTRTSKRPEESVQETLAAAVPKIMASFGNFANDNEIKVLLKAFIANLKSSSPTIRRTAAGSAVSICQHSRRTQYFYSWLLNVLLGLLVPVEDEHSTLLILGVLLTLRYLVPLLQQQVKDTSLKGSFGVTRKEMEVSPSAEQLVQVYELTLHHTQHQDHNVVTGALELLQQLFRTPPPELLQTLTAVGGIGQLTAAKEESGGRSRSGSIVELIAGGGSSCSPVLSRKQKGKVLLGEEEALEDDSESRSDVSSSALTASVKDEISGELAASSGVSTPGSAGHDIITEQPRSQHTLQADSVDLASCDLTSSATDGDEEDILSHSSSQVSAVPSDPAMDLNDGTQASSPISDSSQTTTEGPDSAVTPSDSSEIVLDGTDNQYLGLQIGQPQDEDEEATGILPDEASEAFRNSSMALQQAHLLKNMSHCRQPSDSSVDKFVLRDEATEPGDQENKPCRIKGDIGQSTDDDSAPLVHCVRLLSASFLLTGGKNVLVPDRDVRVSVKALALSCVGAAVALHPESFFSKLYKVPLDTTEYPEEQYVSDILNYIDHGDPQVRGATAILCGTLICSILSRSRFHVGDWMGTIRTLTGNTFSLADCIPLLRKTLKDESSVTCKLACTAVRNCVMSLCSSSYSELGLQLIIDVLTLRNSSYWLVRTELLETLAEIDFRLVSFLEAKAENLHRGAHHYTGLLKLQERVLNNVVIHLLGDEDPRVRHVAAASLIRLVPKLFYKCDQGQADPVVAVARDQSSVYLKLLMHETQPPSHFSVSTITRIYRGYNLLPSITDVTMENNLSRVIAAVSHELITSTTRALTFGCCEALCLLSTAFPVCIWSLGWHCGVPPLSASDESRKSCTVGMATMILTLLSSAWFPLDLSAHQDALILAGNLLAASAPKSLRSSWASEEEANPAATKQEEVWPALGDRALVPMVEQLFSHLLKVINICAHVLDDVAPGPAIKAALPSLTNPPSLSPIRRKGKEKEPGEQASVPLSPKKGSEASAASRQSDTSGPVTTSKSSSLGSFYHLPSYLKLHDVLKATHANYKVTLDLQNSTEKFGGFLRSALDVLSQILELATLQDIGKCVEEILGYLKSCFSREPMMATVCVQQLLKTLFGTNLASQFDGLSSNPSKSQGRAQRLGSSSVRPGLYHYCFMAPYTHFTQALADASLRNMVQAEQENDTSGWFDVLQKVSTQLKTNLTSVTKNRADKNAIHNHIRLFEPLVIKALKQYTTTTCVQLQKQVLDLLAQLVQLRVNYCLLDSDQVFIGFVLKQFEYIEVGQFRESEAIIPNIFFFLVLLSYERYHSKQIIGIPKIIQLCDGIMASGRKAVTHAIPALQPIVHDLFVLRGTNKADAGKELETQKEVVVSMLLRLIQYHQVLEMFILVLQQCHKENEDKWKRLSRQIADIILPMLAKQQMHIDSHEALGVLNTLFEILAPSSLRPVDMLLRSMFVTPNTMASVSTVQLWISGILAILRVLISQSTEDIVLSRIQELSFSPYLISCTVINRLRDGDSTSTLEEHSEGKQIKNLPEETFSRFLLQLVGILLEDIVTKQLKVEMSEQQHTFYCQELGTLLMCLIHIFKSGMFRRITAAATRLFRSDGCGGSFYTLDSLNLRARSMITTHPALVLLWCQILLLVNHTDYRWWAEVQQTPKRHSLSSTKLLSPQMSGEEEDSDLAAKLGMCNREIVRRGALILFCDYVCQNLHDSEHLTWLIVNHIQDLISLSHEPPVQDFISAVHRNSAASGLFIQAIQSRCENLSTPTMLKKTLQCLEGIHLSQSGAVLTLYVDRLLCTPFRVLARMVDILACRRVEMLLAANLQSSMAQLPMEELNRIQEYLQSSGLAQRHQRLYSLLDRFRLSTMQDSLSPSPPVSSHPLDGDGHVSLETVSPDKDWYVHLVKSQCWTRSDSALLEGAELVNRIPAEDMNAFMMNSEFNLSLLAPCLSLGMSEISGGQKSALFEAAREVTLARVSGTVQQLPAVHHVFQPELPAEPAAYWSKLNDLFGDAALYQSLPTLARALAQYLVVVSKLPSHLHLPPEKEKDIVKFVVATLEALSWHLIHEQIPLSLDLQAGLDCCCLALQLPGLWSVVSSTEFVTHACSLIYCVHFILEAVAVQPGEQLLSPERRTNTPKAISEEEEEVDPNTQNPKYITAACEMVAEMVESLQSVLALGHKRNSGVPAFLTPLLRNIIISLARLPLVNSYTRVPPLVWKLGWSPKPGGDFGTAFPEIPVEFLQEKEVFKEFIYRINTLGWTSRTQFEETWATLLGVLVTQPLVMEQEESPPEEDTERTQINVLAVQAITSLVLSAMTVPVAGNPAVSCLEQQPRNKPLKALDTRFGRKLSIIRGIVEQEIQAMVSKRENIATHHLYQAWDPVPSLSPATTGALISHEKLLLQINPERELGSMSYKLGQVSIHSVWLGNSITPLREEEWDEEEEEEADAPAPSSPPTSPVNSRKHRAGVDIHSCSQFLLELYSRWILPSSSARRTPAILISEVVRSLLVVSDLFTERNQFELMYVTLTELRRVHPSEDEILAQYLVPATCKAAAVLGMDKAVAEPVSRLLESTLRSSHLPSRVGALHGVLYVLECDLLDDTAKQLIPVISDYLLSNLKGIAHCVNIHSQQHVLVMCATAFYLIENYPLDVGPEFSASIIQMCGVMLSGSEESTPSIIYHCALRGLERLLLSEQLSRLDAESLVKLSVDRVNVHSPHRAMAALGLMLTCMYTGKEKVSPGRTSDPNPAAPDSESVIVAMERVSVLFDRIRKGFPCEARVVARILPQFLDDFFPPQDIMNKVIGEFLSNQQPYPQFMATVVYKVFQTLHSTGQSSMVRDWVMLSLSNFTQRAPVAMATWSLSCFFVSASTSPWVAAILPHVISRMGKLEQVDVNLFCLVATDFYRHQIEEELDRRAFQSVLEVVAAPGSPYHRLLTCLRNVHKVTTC
Pf apPOL inh – Pf-apPOL DNA polymerase inhibition | Recombinant Pf-apPOL, molecular beacon fluorescence, 1.5 h | inhibition, % at 10 µM | 210,000 tested, 0.25% active
* marks the source's active call; other numbers are inactive results; . = no result given. Shown is part of a subset that was picked to be rich in hits. No stated cut-off is given here; in the data, active means inhibition above about 50%; inactive means the rest.

SMILES	mHTT-CaM PPI inh	Pf apPOL inh
CN(C)C(=O)C1CCc2sc(C(=O)N3CCCCCC3)cc2C1 (stereo not given)	-2	-7
Cc1ccc(C(=O)N2CCC(n3nc(-c4ccsc4)ccc3=O)CC2)s1	100*	-4
COc1ccc(OC)c(Nc2nc(C)nc3sc(C)cc23)c1	52*	-14
C#CCOc1ccc(/C=C2\C(=O)ON=C2C)cc1OCC	51*	-6
COc1ccc(OC)c(Nc2ncc3c(n2)CCN(Cc2ccc(OC)cc2OC)C3)c1	91*	-3
O=C(Nc1ccc(Nc2cc(-n3cccn3)ncn2)cc1)c1ccco1	100*	-31
O=C(CSc1nnc(-c2ccco2)o1)Nc1cccc([N+](=O)[O-])c1	-6	-3
CCCNc1cc(N2CCC(CCC(=O)NCCN3CCN(C)CC3)CC2)ncn1	2	-2
O=c1[nH]c(SCc2ccccc2F)nc2c1cnn2-c1ccccc1	-1	4
COc1cccc(C(=O)N2CCC(n3nc(-c4ccsc4)ccc3=O)CC2)c1	100*	-2
O=C1C(=O)N(Cc2ccc(Cl)c(Cl)c2)c2ccccc21	93*	-3
O=C1CSC(c2cn(-c3ccccc3)nc2-c2ccccc2)N1Cc1ccco1 (stereo not given)	59*	-3
Cc1ccc(CN2CCc3nc(N4CCC(C)CC4)ncc3C2)cc1	49	-2
COc1cccc(CC(=O)N2CCCC2c2ccc(C)cc2)c1 (stereo not given)	-7	-5
O=C(CSc1nc(=O)[nH]c2c1CCC2)c1ccc(Cl)cc1	36	76*
Clc1ccccc1CN1CCN(Cc2ccncc2)CC1	-4	-8
CCN1Cc2nnn(Cc3ccccc3)c2-c2cc(F)ccc2S1(=O)=O	94*	-3
O=C(Cn1cnc([N+](=O)[O-])n1)N1CCCCCC1	2	1
Cc1ccccc1C1=N/C(=C\c2ccccc2Cl)C(=O)O1	6	-2
COc1ccc(CNC(=O)C2(C)CCCN(C(=O)Cc3ccc(OC)c(OC)c3)C2)cc1 (stereo not given)	0	-2
CCN1c2ccccc2C(=O)NC12CCN(C(=O)NCCc1ccccc1)CC2	-2	-2
CCC(=O)N1CCc2sc(S(=O)(=O)Nc3cc(C)cc(C)c3)cc2C1	6	-9
CCCNc1cc(N2CCCC(CCC(=O)Nc3ccc4c(c3)OCO4)C2)ncn1 (stereo not given)	51*	-6
Cc1nc(C)c(-c2ccc(=O)n(CCNC(=O)Cc3noc4ccccc34)n2)s1	-8	-4
CCN1CCC2(CC1)N=C(c1ccc(C)cc1)CC(c1cc(Br)ccc1O)N2 (stereo not given)	65*	-2
SMILES	mHTT-CaM PPI inh	Pf apPOL inh
COc1ccc(S(=O)(=O)N2CCN(C(=O)c3cccc(OC)c3OC)CC2)cc1	-7	0
O=C(Cc1cccc(F)c1)Nc1nnc(C2CC(=O)N(c3ccc(F)cc3)C2)o1 (stereo not given)	74*	-3
COc1ccc(N2CCN(CC(O)COCCC34CC5CC(CC(C5)C3)C4)CC2)cc1 (stereo not given)	44	0
Cc1ccc(S(=O)(=O)N2CCC(=O)N([C@H](COCc3cccc(C(F)(F)F)c3)C(C)C)CC2)cc1	22	-10
Oc1[nH]c(=S)sc1C=CC=CC=Nc1ccccc1	95*	.
CCOc1ccc(C2=C(CN(C)C)C(c3ccc(F)cc3)c3ccccc3O2)cc1 (stereo not given)	91*	-3
CC(C)(Oc1ccc(Cl)cc1)C(=O)Nc1ccc(Cl)cc1F	-112	-8
O=C(Nc1ccccc1)c1cccc2c3c([nH]c12)CCCC3	76*	-1
COc1ccccc1-c1nc(C2CCCN(C(=O)c3cc(Cl)ccc3F)C2)no1 (stereo not given)	9	-1
Cc1onc(-c2ccccc2Cl)c1C(=O)Nc1cccc2ccc(-n3ccnc3)nc12	43	6
CCn1ccc2c(cc(C(=O)Nc3cc(C)cc(C)c3)n2C)c1=O	0	-2
O=C(c1ccc(Cn2nnc3ccccc3c2=O)cc1)N1CCN(C(=O)c2ccco2)CC1	14	-12
COc1cccc(NC(=O)CN(C)S(=O)(=O)c2ccc3[nH]c4c(c3c2)CCCC4)c1	44	-3
CCNC(=O)c1csc(-c2ccc(OCC)cc2Cl)n1	7	-6
O=C(Nc1ccc(N2CCCN(Cc3ccncc3)CC2)nc1)c1ccc(F)cc1	25	-1
Cc1ccc(C(=O)N(C)C(C)C)c(C2CCN(C(=O)C(C)C)CC2)n1	5	1
O=C(c1ccc(F)cc1)N1CCN(c2ccccc2)CC1	-2	-3
Clc1ccc(C2C=C(c3ccc(-c4ccccc4)cc3)Nc3nnnn32)cc1 (stereo not given)	-2	5
COC(=O)Cn1cnc2c(-c3ccc(F)cc3)csc2c1=O	2	-1
CC(=O)c1cccc(S(=O)(=O)NCC2(O)CCCC2)c1	-8	-6
COC(=O)[C@H](C(C)C)N(CCc1cn(Cc2ccc(C)cc2)nn1)S(=O)(=O)c1ccccc1Br	-1	-7
O=C(CN1C(=O)C(c2ccccc2)=NC12CCCCC2)Nc1ccc(F)c(Cl)c1	8	-8
CSc1nc2ccccc2n1CC(=O)Nc1ccc(F)cc1	-1	-1
Fc1ccc(C2Nc3cccc4cccc(c34)N2)cc1	52*	.
Cc1[nH]c2ccccc2c1S(=O)(=O)CCNC(=O)Nc1ccc(C(F)(F)F)cc1	-4	-11
SMILES	mHTT-CaM PPI inh	Pf apPOL inh
COc1ccc(N2C(=O)CN(CCc3ccccc3F)C3CS(=O)(=O)CC32)cc1 (stereo not given)	9	0
Cc1cc(=O)n2ccc(CN3CCCCC3)c(O)c2n1	92*	1
O=C(/C=C/c1ccccc1)Nc1c(-c2ccccc2)nc2ccccn12	61*	-7
CC(C)C(=O)Nc1ccc(C2(C(=O)N3CCN(c4ccccn4)CC3)CCCCC2)cc1	28	4
CC1=C(C)CC(C(=O)NCc2ccc(Cl)c(Cl)c2)C(C(=O)O)C1 (stereo not given)	9	-1
COc1ccc(C(CC(=O)N2CCCC(C)C2)c2c(O)cc(OC)cc2OC)cc1 (stereo not given)	15	-7
O=c1c2nc(-c3cccs3)cn2ccn1-c1ccc(F)cc1	-4	1
COc1ccc(S(=O)(=O)N2CCC(C(=O)Nc3ccc(C(C)C)cc3)CC2)cc1OC	14	-9
O[C@@H]1CN(CC2CCCCC2)[C@@H](c2ccccc2)C[C@H]1n1cc(C2CC2)nn1	5	-4
O=C(NC1CCCCC1)N1CCN(c2ccc3nnc(-c4ccco4)n3n2)CC1	-5	-1
O=C1Nc2ccccc2C1=Nc1ccc(Nc2ccccc2)cc1	100*	2
O=C(NCC1(c2cccs2)CCOCC1)C(=O)Nc1ccc2c(c1)OCCO2	-5	-5
N#Cc1c(N)nc2c(c1-c1ccc([N+](=O)[O-])cc1)CCCCC2	-6	-3
COc1ccc(Cl)cc1NC(=O)c1c(NCc2cccn2C)sc2c1CCCC2	65*	-15
COc1ccc([C@@H]2C[C@H](c3ccccc3)Oc3cc(OC)c(OC)c(OC)c32)cc1	18	-4
Cc1ccc2[nH]c3c(c2c1)CCC3O (stereo not given)	78*	-4
